# Laboratory results published in PubChem BioAssay (Tox21).
# Where “and” joins values, the source holds several entries; their conditions need not be identical. Equal values may be shown once. Unmarked numbers belong to inactive results. Entries that show only a call come without a potency. Calls of active or inactive are those of the source. Unless noted, the call rests on the fitted dose curve.
# Tests used:
# [1] = qHTS assay to identify small molecule antagonists of the thyroid receptor (TR) signaling pathway - cell viability counter screen (AID 743064; active means well fitted curve in the direction sought with a large enough effect in the repeat runs; inconclusive means weak or mixed curves; inactive means no such curve, though single readings can be large; an effect the other way counts as inactive or inconclusive; further: nearly all actives have a fitted effect of over 50% in size; further: potency means the concentration at half of the fitted maximal effect)
# In short: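 Counter screen for cytotoxicity: compound plus T3 (1 nM final) on GH3.TRE-Luc cells, 23.5 h at 37 °C, then fluorescence viability readout with CellTiter-Fluor.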
# [2] = test system: thyroid hormone receptor (rat, GH3 cells); experiment: qHTS assay to identify small molecule agonists of the thyroid receptor (TR) signaling pathway (AID 743066)
# [3] = target: Estrogen receptor (Homo sapiens) (UniProt P03372); experiment: qHTS assay to identify small molecule antagonists of the estrogen receptor alpha (ER-alpha) signaling pathway (AID 743069; active means well fitted curve in the direction sought with a large enough effect in the signal ratio in the repeat runs, not every such curve was filed as active; inconclusive means weak or mixed curves, or effect the other way; inactive means no such curve, though single readings can be large or run the other way; the % refers to the signal ratio; further: potency means the concentration at half of the fitted maximal effect)
# In short: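 HEK293 ER-alpha-UAS-bla GripTite cells, held overnight in 2% charcoal-stripped FBS, 5,000 cells/well, preincubated 4 h, then compound plus 17beta-estradiol for 18 h at 37C. Beta-lactamase read by LiveBLAzer B/G FRET substrate, 2 h at room temperature.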
# [4] = qHTS assay to identify small molecule antagonists of the estrogen receptor alpha (ER-alpha) signaling pathway - cell viability counter screen (AID 743074);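 further: HEK293 cells carrying ER-alpha-UAS-bla reporter stimulated with 17beta-estradiol; nearly all actives have a fitted effect of over 45% in size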
# [5] = target: Estrogen receptor (Homo sapiens) (UniProt P03372); experiment: qHTS assay to identify small molecule agonists of the estrogen receptor alpha (ER-alpha) signaling pathway (AID 743075)
# [6] = target: Estrogen receptor (Homo sapiens) (UniProt P03372); experiment: qHTS assay to identify small molecule agonists of the estrogen receptor alpha (ER-alpha) signaling pathway using the BG1 cell line (AID 743079; active means well fitted curve in the direction sought with a large enough effect in the repeat runs; inconclusive means weak or mixed curves; inactive means no such curve, though single readings can be large; an effect the other way counts as inactive or inconclusive; further: nearly all actives have a fitted effect of over 20% in size; further: potency means the concentration at half of the fitted maximal effect)
# [7] = qHTS assay to identify small molecule antagonists of the estrogen receptor alpha (ER-alpha) signaling pathway using the BG1 cell line (AID 743080);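 further: BG1 cells stimulated with 17beta-estradiol alongside compound; series mostly up to about 70 µM; nearly all actives have a fitted effect of over 25% in size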
# In short: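 Readout is ONE-Glo luminescence, taken 30 min at room temperature after reagent addition, preceded by a CellTiter-Fluor viability read; BG1-Luc-4E2 cells had received compound and 17beta-estradiol for 21.5 h at 37 C.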
# [8] = qHTS assay to identify small molecule antagonists of the estrogen receptor alpha (ER-alpha) signaling pathway using the BG1 cell line - cell viability counter screen (AID 743081; active means well fitted curve in the direction sought with a large enough effect in the repeat runs; inconclusive means weak or mixed curves; inactive means no such curve, though single readings can be large; an effect the other way counts as inactive or inconclusive;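 further: compound given together with 17beta-estradiol as the ER stimulus; nearly all actives have a fitted effect of over 45% in size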; further: potency means the concentration at half of the fitted maximal effect; on activity change, negative = cytotoxicity: series mostly up to about 70 µM)
# Aromatase (Homo sapiens) = Aromatase (Homo sapiens) (UniProt P11511); experiment: qHTS assay to identify aromatase inhibitors (AID 743083; active means well fitted curve in the direction sought with a large enough effect in the repeat runs; inconclusive means weak or mixed curves; inactive means no such curve, though single readings can be large; an effect the other way counts as inactive or inconclusive; further: nearly all actives have a fitted effect of over 55% in size; further: potency means the concentration at half of the fitted maximal effect; on activity, negative = inhibition: series mostly up to about 70 µM)
# Sequence of Aromatase (Homo sapiens) (P11511 whole entry, looked up): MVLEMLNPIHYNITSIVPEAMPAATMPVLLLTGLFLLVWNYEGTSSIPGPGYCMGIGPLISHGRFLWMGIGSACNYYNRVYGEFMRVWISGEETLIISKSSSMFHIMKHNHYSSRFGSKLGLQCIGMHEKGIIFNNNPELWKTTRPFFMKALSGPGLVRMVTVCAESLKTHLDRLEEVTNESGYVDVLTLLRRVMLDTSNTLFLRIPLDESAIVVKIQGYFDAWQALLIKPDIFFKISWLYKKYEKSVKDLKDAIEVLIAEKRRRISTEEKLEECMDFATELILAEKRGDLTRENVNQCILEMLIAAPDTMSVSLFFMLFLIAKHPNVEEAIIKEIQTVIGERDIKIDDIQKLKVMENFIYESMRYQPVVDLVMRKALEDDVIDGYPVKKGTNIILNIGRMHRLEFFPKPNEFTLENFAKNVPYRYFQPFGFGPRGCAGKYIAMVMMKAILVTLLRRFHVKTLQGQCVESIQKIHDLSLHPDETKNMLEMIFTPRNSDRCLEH
# Sequence of Estrogen receptor (Homo sapiens) (P03372 whole entry, looked up): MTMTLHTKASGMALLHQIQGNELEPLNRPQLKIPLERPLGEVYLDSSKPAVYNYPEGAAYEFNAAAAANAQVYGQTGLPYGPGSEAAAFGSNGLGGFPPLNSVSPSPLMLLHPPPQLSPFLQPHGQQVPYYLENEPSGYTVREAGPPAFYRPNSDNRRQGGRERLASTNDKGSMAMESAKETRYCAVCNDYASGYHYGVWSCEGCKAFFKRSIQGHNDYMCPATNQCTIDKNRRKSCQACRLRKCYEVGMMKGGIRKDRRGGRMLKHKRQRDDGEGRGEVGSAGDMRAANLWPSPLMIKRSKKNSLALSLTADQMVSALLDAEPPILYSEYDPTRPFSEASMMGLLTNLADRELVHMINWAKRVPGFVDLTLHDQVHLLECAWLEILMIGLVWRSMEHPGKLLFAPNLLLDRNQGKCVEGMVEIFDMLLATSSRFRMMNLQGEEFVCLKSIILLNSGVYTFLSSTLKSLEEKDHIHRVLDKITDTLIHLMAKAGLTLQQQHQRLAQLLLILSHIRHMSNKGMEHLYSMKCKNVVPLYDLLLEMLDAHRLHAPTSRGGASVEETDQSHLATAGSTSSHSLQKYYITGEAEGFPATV
smiles,measurement,setting,value
CNC(=O)CN(CCN(CCN(CC(=O)[O-])CC(=O)NC)CC(=O)[O-])CC(=O)[O-].O.[Gd+3],Potency,[1],inactive
same,Potency,[2],inactive
same,Potency,[3],inactive
same,Potency,[4],inactive
same,Potency,[5],inactive
same,Potency,[6],inactive
same,Potency,[7],inactive
same,Potency,[8],inactive
same,Potency,Aromatase (Homo sapiens),inactive
O=C(OCCc1ccccc1)c1ccccc1,Potency,[1],inactive
same,Potency,[2],inactive
same,Potency,[3],inactive
same,Potency,[5],inactive
same,Potency,[6],24.3 µM (active)
same,Potency,[8],inactive
same,Potency,Aromatase (Homo sapiens),inactive
C=C(C)C(=O)OCCOCC,Potency,[1],inactive
same,Potency,[2],inactive
same,Potency,[3],inactive
same,Potency,[4],inactive
same,Potency,[5],inactive
same,Potency,[6],inactive
same,Potency,[7],inactive
same,Potency,[8],inactive
same,Potency,Aromatase (Homo sapiens),inactive
COc1ccnc(CS(=O)c2nc3ccc(OC(F)F)cc3[nH]2)c1OC (stereo not given),Potency,[1],inactive
same,Potency,[2],inactive
same,Potency,[4],inactive
same,Potency,[5],inactive
same,Potency,[7],inactive
same,Potency,[8],inactive
same,Potency,Aromatase (Homo sapiens),inactive
Cc1ncc(CO)c(C=O)c1O,Potency,[1],inactive
same,Potency,[2],inactive
same,Potency,[3],inactive
same,Potency,[4],inactive
same,Potency,[5],inactive
same,Potency,[6],inactive
same,Potency,[7],inactive
same,Potency,[8],inactive
same,Potency,Aromatase (Homo sapiens),inactive
O=C1C(O)=C(O)C(=O)C(O)=C1O,Potency,[1],inactive
same,Potency,[2],inactive
same,Potency,[3],inactive
same,Potency,[4],inactive
same,Potency,[5],inactive
same,Potency,[6],inactive
same,Potency,[7],inactive
same,Potency,[8],inactive
same,Potency,Aromatase (Homo sapiens),inactive
CCCCCCCCO[C@@H]1O[C@H](CO)[C@@H](O)[C@H](O)[C@H]1O,Potency,[1],inactive
same,Potency,[2],inactive
same,Potency,[3],inactive
same,Potency,[4],inactive
same,Potency,[5],inactive
same,Potency,[6],inactive
same,Potency,[7],inactive
same,Potency,[8],inactive
same,Potency,Aromatase (Homo sapiens),inactive
CC(C)(O)c1ccc(CNC(=O)c2cccnc2Oc2ccc(F)cc2)cc1,Potency,[1],inactive
same,Potency,[2],inactive
same,Potency,[4],inactive
same,Potency,[8],inactive
CC1=CCCC(C)(C)C12CCC(C)O2 (stereo not given),Potency,[1],inactive
same,Potency,[2],inactive
same,Potency,[4],inactive
same,Potency,[8],inactive
c1ccc(CNCCNCc2ccccc2)cc1,Potency,[1],inactive
same,Potency,[2],inactive
same,Potency,[3],inactive
same,Potency,[4],inactive
same,Potency,[5],inactive
same,Potency,[6],inactive
same,Potency,[7],inactive
same,Potency,[8],inactive
same,Potency,Aromatase (Homo sapiens),inactive
C=CC(=O)OCCOCCOCCOCCOC(=O)C=C,Potency,[1],15.4 µM (active) and 17.1 µM (active)
same,Potency,[2],inactive
same,Potency,[3],62 µM [inconclusive] (active) and 61.1 µM [inconclusive] (active)
same,Potency,[4],inactive
same,Potency,[5],inactive
same,Potency,[8],61.4 µM (active)
same,Potency,Aromatase (Homo sapiens),15.4 µM (active) and 17.1 µM (active)
C=CCOc1ccccc1OCC(O)CNC(C)C (stereo not given),Potency,[1],inactive
same,Potency,[2],inactive
same,Potency,[3],inactive
same,Potency,[4],inactive
same,Potency,[5],inactive
same,Potency,[6],inactive
same,Potency,[7],inactive
same,Potency,Aromatase (Homo sapiens),inactive
C=C1[C@H]2CC[C@@H]3[C@H]2C(C)(C)CCC[C@]13C,Potency,[1],inactive
same,Potency,[2],inactive
same,Potency,[3],inactive
same,Potency,[4],inactive
same,Potency,[5],inactive
same,Potency,[6],inactive
same,Potency,[7],inactive
same,Potency,[8],inactive
same,Potency,Aromatase (Homo sapiens),inactive
N=c1ccn2c(n1)O[C@H]1[C@H](O)[C@@H](CO)O[C@H]12,Potency,[1],531 nM (active)
same,Potency,[2],inactive
same,Potency,[3],inactive
same,Potency,[4],inactive
same,Potency,[5],inactive
same,Potency,[6],inactive
same,Potency,[7],inactive
same,Potency,[8],inactive
same,Potency,Aromatase (Homo sapiens),inactive
CC(=O)[O][Al][O]C(C)=O,Potency,[1],inactive
same,Potency,[2],inactive
same,Potency,[4],inactive
same,Potency,[7],inactive
same,Potency,[8],inactive
same,Potency,Aromatase (Homo sapiens),inactive
C[C@H](CCC(=O)O)[C@H]1CC[C@H]2[C@@H]3CC[C@@H]4C[C@H](O)CC[C@]4(C)[C@H]3C[C@H](O)[C@]12C,Potency,[1],inactive
same,Potency,[2],inactive
same,Potency,[3],inactive
same,Potency,[4],inactive
same,Potency,[5],inactive
same,Potency,[6],inactive
same,Potency,[7],inactive
same,Potency,[8],inactive
same,Potency,Aromatase (Homo sapiens),inactive
CC(=O)OC[C@H]1O[C@@H](n2ncc(=O)[nH]c2=O)[C@H](OC(C)=O)[C@@H]1OC(C)=O,Potency,[1],inactive
same,Potency,[2],inactive
same,Potency,[3],2.68 µM [inconclusive] (active)
same,Potency,[4],inactive
same,Potency,[5],inactive
same,Potency,[6],inactive
same,Potency,[7],inactive
same,Potency,[8],inactive
same,Potency,Aromatase (Homo sapiens),inactive
CCCCCCCCCCO[C@@H]1O[C@H](CO)[C@@H](O)[C@H](O)[C@H]1O,Potency,[1],inactive
same,Potency,[2],inactive
same,Potency,[3],inactive
same,Potency,[4],inactive
same,Potency,[5],inactive
same,Potency,[6],inactive
same,Potency,[7],inactive
same,Potency,[8],inactive
same,Potency,Aromatase (Homo sapiens),inactive
CC(COCCO)OCCO (stereo not given),Potency,[1],inactive
same,Potency,[2],inactive
same,Potency,[4],inactive
same,Potency,[8],inactive
same,Potency,Aromatase (Homo sapiens),inactive
CCO[Si](CCCCl)(OCC)OCC,Potency,[1],inactive
same,Potency,[2],inactive
same,Potency,[3],inactive
same,Potency,[5],inactive
same,Potency,[6],inactive
same,Potency,[7],inactive
same,Potency,[8],inactive
same,Potency,Aromatase (Homo sapiens),inactive
OC[C@H]1O[C@@H](OCCc2ccc(O)cc2)[C@H](O)[C@@H](O)[C@@H]1O,Potency,[1],inactive
same,Potency,[2],inactive
same,Potency,[3],inactive
same,Potency,[5],inactive
same,Potency,[6],inactive
same,Potency,[7],inactive
same,Potency,[8],inactive
same,Potency,Aromatase (Homo sapiens),inactive
O=C(O)CNCC(=O)O,"activity change, negative = cytotoxic",[1],2.43% [at 8.44 µM]
same,activation,[2],-1.57% [at 8.08 µM]
same,"activity, negative = inhibition",[3],-6.23% [at 6.71 µM]
same,"activity, negative = cytotoxicity",[4],-3.67% [at 6.72 µM]
same,activation,[5],-4.82% [at 6.71 µM]
same,activation,[6],2.44% [at 8.47 µM]
same,"activity change, negative = inhibition",[7],0.887% [at 8.47 µM]
same,"activity change, negative = cytotoxicity",[8],-9.74% [at 8.47 µM]
same,"activity, negative = inhibition",Aromatase (Homo sapiens),14.5% [at 8.47 µM]
CC1OC(=O)C(C)OC1=O (stereo not given),Potency,[1],inactive
same,Potency,[2],inactive
same,Potency,[3],inactive
same,Potency,[4],inactive
same,Potency,[5],inactive
same,Potency,[7],inactive
same,Potency,[8],inactive
same,Potency,Aromatase (Homo sapiens),inactive
